Six1-Eya2 inh – blocks human Six1 binding to Eya2; actives 0.56% (n = 360,000); activity change, % (no concentration beside the values); AID 651725; AlphaScreen GST-Six1/His-Eya2 binding, biochemical; stronger effect = lower value; in the data active = activity change below about -65%; inconclusive = mostly about -30% to -63%
Target sequence (O00167 whole entry, looked up): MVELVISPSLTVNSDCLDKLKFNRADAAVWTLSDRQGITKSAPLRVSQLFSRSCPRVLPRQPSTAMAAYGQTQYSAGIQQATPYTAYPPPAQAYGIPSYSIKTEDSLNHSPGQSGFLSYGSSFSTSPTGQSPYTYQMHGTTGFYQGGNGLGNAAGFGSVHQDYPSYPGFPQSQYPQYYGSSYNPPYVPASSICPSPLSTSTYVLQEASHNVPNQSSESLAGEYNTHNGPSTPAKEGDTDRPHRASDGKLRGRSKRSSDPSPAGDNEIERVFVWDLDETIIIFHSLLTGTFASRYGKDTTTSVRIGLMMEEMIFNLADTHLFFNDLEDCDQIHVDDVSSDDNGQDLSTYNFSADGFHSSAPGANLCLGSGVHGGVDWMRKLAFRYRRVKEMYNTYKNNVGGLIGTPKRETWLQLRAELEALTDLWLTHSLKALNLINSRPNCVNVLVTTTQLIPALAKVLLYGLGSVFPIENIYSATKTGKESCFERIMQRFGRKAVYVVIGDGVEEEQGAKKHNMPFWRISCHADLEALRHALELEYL
Target sequence (Q15475 whole entry, looked up): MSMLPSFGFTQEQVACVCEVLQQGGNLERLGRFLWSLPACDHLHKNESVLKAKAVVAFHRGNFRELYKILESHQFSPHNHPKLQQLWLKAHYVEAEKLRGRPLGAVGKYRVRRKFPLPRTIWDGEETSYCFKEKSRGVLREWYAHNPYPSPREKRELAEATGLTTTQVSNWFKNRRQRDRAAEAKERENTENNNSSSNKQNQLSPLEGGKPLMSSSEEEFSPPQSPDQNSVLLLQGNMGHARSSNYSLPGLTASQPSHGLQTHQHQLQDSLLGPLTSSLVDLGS
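AlphaScreen with GST-Six1 and His-Eya2 (5X mix: 250 nM and 500 nM), glutathione donor and nickel acceptor beads; buffer 50 mM Tris pH 8.0, 300 mM NaCl, 1 mM TCEP; 1 h at 37 C in the dark.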
CtBP-E1A blk – inhibitors of CtBP/E1A interaction. AlphaScreen GST-E1A/His-CtBP binding, 1536-well; stronger effect = lower value. activity change, % (no concentration beside the values). actives 0.49% (n = 340,000); in the data active = activity change below about -65%; inconclusive = mostly about -30% to -63%
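Protein mix (5X: 125 nM each GST-E1A, His-CtBP) was incubated with pinned compound 2 h at 37 deg C in dark, in 50 mM Tris pH 8.0 buffer with 300 mM NaCl. Glutathione donor and nickel acceptor beads followed; AlphaScreen signal read after 1 h.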
DT40 TDP1 no CPT – qHTS for Inhibitors of human tyrosyl-DNA phosphodiesterase 1 (TDP1): qHTS in cells in absence of CPT | Potency, µM (series often up to 46.2 µM), for inactives: at the top dose activity change, negative = growth inhibition, usual class: inhibitors | AID 686978, 2013 | actives 15% (n = 420,000) | DT40 Tdp1-/- hTDP1 cells, no CPT, ATP luminescence, 48 h; also: potency is read from the fitted curve at half-maximal effect; nearly all actives have a fitted effect of over 55% in size
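Compound effects on proliferation are scored in DT40 Tdp1-/-;hTDP1 cells in the absence of CPT. ATP levels (CellTiter-Glo luminescence) are recorded after a ≥48 hr, 37 °C incubation.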
TDP1 inh – TDP1 (human) enzyme inhibition | actives 0.28% (n = 350,000) | Q9NUW8 | recombinant TDP1, AlphaScreen DNA substrate cleavage | Potency, µM (series often up to 130 µM), for the others: top-dose activity change, negative = inhibition, hits mostly inhibitors; also: potency is read from the fitted curve at half-maximal effect; nearly all actives have a fitted effect of over 40% in size
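Tdp1 1 nM final; 15 min RT w/ cpd; substrate 15 nM, 5 min; beads 10 ug/ml, 10 min; AlphaScreen read. Neg ctrl: no enzyme.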
TDP1 cell CPT – DT40-hTDP1 cell growth loss with CPT. AID 686979. chicken DT40 Tdp1-/-;hTDP1 cells + 20 nM CPT, ATP luminescence, 48 h. actives 12% (n = 420,000). Potency, µM (titrated, usually from 46.2 µM), for the others: at the highest dose activity change, negative = growth inhibition, usual class: inhibitors; also: potency is read from the fitted curve at half-maximal effect; nearly all actives have a fitted effect of over 55% in size
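Chicken DT40 Tdp1-/- cells stably complemented with human TDP1 were seeded at 400 cells/well in medium containing 20 nM camptothecin, exposed to pin-transferred compounds, and grown at 37 °C for at least 48 hr. Viability was read as ATP luminescence.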
IL1B secr inh – blocks inflammasome-driven IL-1 beta release | actives 4.7% (n = 360,000) | activity change, % at 57.5 µM | AID 743279 | THP-1 LPS/ATP IL-1B secretion, AlphaLISA, 16 h; stronger effect = lower value; in the data active = activity change below about -50%; inconclusive = mostly about -30% to -49%
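THP-1 cells pretreated 1 hr with compounds (up to 57.5 uM final), then stimulated with LPS (250 ng/mL final) plus ATP (1.25 mM final); secreted IL-1B measured by AlphaLISA after 16 hr, decreased signal indicating inhibition.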
An asterisk follows results filed as active; i = inactive; ? = inconclusive; nt = not tested or not shown; [ ] = dose if it differs, or a comment. Shown are actives, neighbours in structure and some others; about 18% of the full set was active somewhere. Unless noted, calls follow the shape of the dose curve; as a rule, active = well fitted curve in the direction sought with a large enough effect; inconclusive = small, poorly fitted or top-dose-only effect, or another doubt; inactive = no such curve, though single readings can be large; an effect the other way counts as inactive or inconclusive. % is scaled to controls: 0 for no effect and ±100 for the full control effect.

SMILES | Six1-Eya2 inh | CtBP-E1A blk | DT40 TDP1 no CPT | TDP1 inh | TDP1 cell CPT | IL1B secr inh
CN1CCN(C(=O)c2cc3c(=O)n4ccccc4nc3s2)CC1 | 0 | 0 | -11% | 4% | 15% | 12
C=CCNC(=O)c1c(N)n(-c2ccc3c(c2)OCO3)c2nc3ccccc3nc12 | 6 | 4 | 13µM* | -9% | 12µM* | 18
COc1ccc(OC)c(C(C)NC(=O)Nc2ccccc2)c1 (stereo unspecified) | -1 | nt | 12% | 3% | 2% | -17
Cc1ccc(OCC(=O)Nc2ccc3nc(SCC(=O)N4CCCC4)sc3c2)cc1 | nt | nt | 21µM* | -2% | ? | nt
COc1ccc(-c2cnnc(N/N=C/c3ccc(O)c(OC)c3)n2)cc1 | -3 | -5 | 5.2µM* | 1% | 5.2µM* | -27
O=S(=O)(NCC(c1ccco1)N1CCN(c2ccccc2)CC1)c1ccccc1 (stereo unspecified) | nt | nt | ? | 10% | ? | nt
CCc1c(-c2cccc(Br)c2)ncn1Cc1cccc(-c2ccccc2)c1 | 7 | 23 | 23µM* | nt | ? | -95*
Cc1ccc2nc(/C(C#N)=C/c3ccc(-c4ccc(F)cc4F)o3)[nH]c2c1 | nt | nt | 5.2µM* | -12%[12.3 µM] | 2.9µM* | nt
COc1ccc(OC)c(NC(=O)CN2CCC(C(=O)c3ccc(C)cc3)CC2)c1 | -24 | -16 | 21µM* | 3% | 26µM* | -11
CCCCC(=O)N(C)c1c(CC)nc2c(OCc3cc(Cl)cc(Cl)c3)cccn12 | 24 | -14 | ? | nt | ? | -62*
CCc1noc(C)c1C(=O)NNC(=O)c1ccccc1Cl | 1 | 9 | 15% | 0% | -6% | 23
Cc1ccccc1C(=O)N1CCC(C(=O)Nc2ccc(S(=O)(=O)N3CCCCC3)cc2)CC1 | 1 | -3 | 12µM* | 6% | 16µM* | i
CCCCOC(=O)C1Cc2ccccc2C(=O)O1 (stereo unspecified) | 7 | 6 | -12% | 7% | 1% | 21
CCOc1ccc(NC(=O)NNC(=O)C2CCC(C(C)(C)C)CC2)cc1 (stereo unspecified) | 0 | -3 | -41% | 4% | ? | -14
COc1cc(Nc2c3c(nc4ccccc24)CCCC3)cc(OC)c1OC | -8 | -3 | ? | 0% | ? | ?
CCc1cc(CNC(=O)c2ccc(OC3CCN(CCc4ccccc4)CC3)cc2)on1 | -11 | 1 | -27% | 14µM* | ? | -6
O=C(CCCn1c(SCC(=O)c2ccc(Cl)cc2)nc2ccccc2c1=O)NCc1ccco1 | 8 | -3 | ? | 1% | -23% | 6
C[C@]12c3[nH]c4ccc(Cl)cc4c3CCN1C(=O)[C@@H](CC(=O)NCc1ccco1)C[C@@H]2C(=O)N1CCOCC1 | -7 | -3 | 21µM* | 1%[56.1 µM] | 18µM* | -3
O=C(Nc1nc(-c2cccs2)cs1)c1ccc(S(=O)(=O)N2CCCC2)cc1 | -13 | -7 | ? | 5% | ? | -72*
CN(CC(=O)Nc1ccc(Cl)c(C(F)(F)F)c1)C(=O)C1(c2ccccc2)CC1 | -3 | 6 | 16µM* | -8%[0.505 µM] | ? | -57*
COc1ccccc1-c1nc2ccccc2n(CC(C)C)c1=O | 0 | -2 | ? | nt | ? | 15
COc1cc(/C=C2\N=C(c3ccccc3)NNC2=O)cc(OC)c1OC | 4 | 6 | 4.6µM* | 7% | 5.2µM* | 29
Cn1ccc2c(OCC(=O)Nc3ccc([N+](=O)[O-])cc3)cccc2c1=O | nt | nt | ? | -5% | -29% | nt
COc1cc(C2c3c(-c4ccccc4O)n[nH]c3C(=O)N2CCO)ccc1OCC(C)C (stereo unspecified) | nt | nt | ? | 4% | ? | nt
CCOC(=O)C(=O)N(C)c1c(CC)nc2c(OCc3cccc(Cl)c3)cccn12 | 0 | -1 | ? | nt | 16µM* | 18
SMILES | Six1-Eya2 inh | CtBP-E1A blk | DT40 TDP1 no CPT | TDP1 inh | TDP1 cell CPT | IL1B secr inh
Nc1nc(Nc2ccccc2F)sc1C(=O)c1ccccc1 | -1 | -11 | ? | nt | 12µM* | -20
O=C(NNC(=O)C12CC3CC(CC(C3)C1)C2)c1ccccc1[N+](=O)[O-] | 6 | -5 | -10% | 5% | -3% | -4
Cc1cccc(C)c1Cn1c(C)c(C(=O)NCCC#N)sc1=O | 2 | 4 | -5% | nt | -6% | 4
Cc1cc(Cl)ccc1OC(C)C(=O)Nc1ccccc1N1CCOCC1 (stereo unspecified) | -7 | 17 | ? | 2% | ? | -58*
COc1ccccc1N1CCN(Cc2cn[nH]c2-c2ccc(F)cc2)CC1 | -2 | -1 | ? | 5% | -28% | 9
Nc1ccccc1-c1nnc(SCc2ccccc2Cl)[nH]c1=O | -3 | -9 | ? | 2% | ? | 3

Assay outcomes: PubChem, National Center for Advancing Translational Sciences (NCATS)
